# NPR1 antag: blocks ANP-stimulated signaling of human Npr1 receptor; Potency, µM (top dose mostly 46.3 µM), for the others: top-dose activity change, negative = inhibition, most hits filed as inhibitors; 76,000 tested, 1.6% active; HEK293 hNpr1 GloSensor cGMP, ANP-stimulated luminescence; P16066; calls by dose curve; note: % is set by controls: 0 for no effect and ±100 for the full control effect; nearly all actives have a fitted effect of over 60% in size
#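 Compound pre-incubated 30 min at room temperature on GloSensor-loaded HEK293 cells stably carrying hNpr1 and the pGS-40F cGMP biosensor. Stimulation uses hNppA at 0.1 nM final; luminescence is taken at baseline and 20 min post-agonist.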
# HEK cytotox: HEK 293 cell cytotoxicity | HEK 293 viability, ATP luminescence (CellTiter-Glo), 48-72 h | Potency, µM (titrated, usually from 115 µM), for the others: at the top dose activity change, negative = cytotoxicity, most hits filed as inhibitors | 94,000 tested, 6.6% active; note: % is set by controls: 0 for no effect and ±100 for the full control effect; nearly all actives have a fitted effect of over 60% in size
#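 Read-out: CellTiter-Glo ATP luminescence. Cells: HEK 293, 250 cells/well. Exposure: 48 or 72 hr, 37 degree Celsius.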
# NIH3T3 tox: cytotoxic compounds in NIH 3T3 cells; NIH 3T3 viability, CellTiter-Glo ATP luminescence, 48-72 h; Potency, µM (top dose mostly 96.7 µM), for the others: top-dose activity change, negative = cytotoxicity, most hits filed as inhibitors; 94,000 tested, 4.3% active; AID 1345082; note: % is set by controls: 0 for no effect and ±100 for the full control effect; nearly all actives have a fitted effect of over 55% in size
#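 Luminescent ATP readout (CellTiter-Glo, 10 min RT) after 48 or 72 hr compound exposure of NIH 3T3 cells seeded at 400 cells/well in 1536-well format; quantitative HTS.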
# SNCA expr inh: inhibitors of alpha-synuclein (SNCA) gene expression; HEK-293 SNCA-luciferase knock-in, luminescence, 24 h; 140,000 tested, 0.17% active; Potency, µM (series often up to 57.2 µM), for inactives: at the highest dose activity change, negative = inhibition, hits mostly inhibitors; AID 1671194;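 note: plate controls were DMSO cells for no effect and cell-free wells for full effect; nearly all actives have a fitted effect of over 45% in size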
# HEK293 viab: reduces viability of HEK-293 SNCA reporter cells; 150,000 tested, 0.12% active; HEK-293-SNCA-luc viability, GF-AFC fluorescence, 24 h; Potency, µM (top dose mostly 57.1 µM), inactives show at the top dose activity change, negative = cytotoxicity, usual class: cytotoxic;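 note: 0% = DMSO-treated cells and -100% = medium-only wells without cells; nearly all actives have a fitted effect of over 30% in size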
#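 Cytotoxicity counterscreen: after 24 h compound treatment of genome-edited SNCA-luciferase HEK-293 cells, live-cell protease substrate GF-AFC read by fluorescence after 30 min; activity scaled between DMSO (0%) and medium-only (-100%), curves Hill-fitted.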
# FLuc inh-1: Photinus pyralis luciferase inhibition | P08659 | 76,000 tested, 2.5% active | AID 1347043 | purified P. pyralis luciferase, luminescence, biochemical | Potency, µM (doses to about 115 µM), most hits filed as inhibitors; note: % is set by controls: 0 for no effect and ±100 for the full control effect; nearly all actives have a fitted effect of over 65% in size
#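 Luminescence read by CCD imager after adding enzyme (10nM final) to wells holding compound, titrated in qHTS. Substrates 10uM each D-luciferin and ATP; buffer 50mM Tris acetate pH 7.5, 10mM Mg acetate, Tween-20, BSA.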
# FLuc SDR no ATP: stabilizes firefly luciferase without ATP; Purified FLuc-C-HiBiT, Nano-Glo HiBiT luminescence, no ATP; shares compounds with FLuc inh-1; 1,300 tested, 7.8% active; AID 1963318; Potency, µM (highest dose often 32.7 µM), for inactives: at the highest dose activation (signal gain), usual class: activators; note: nearly all actives have a fitted effect of over 55% in size
# FLuc SDR ATP: binders stabilizing firefly luciferase, plus ATP; shares compounds with FLuc inh-1; purified FLuc-C-HiBiT + ATP, HiBiT complementation luminescence; Potency, µM (top dose mostly 32.7 µM), without a hit: at the top dose activation (gain of signal), usual class: activators; 1,300 tested, 8.7% active; AID 1963319;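 note: signal reports ligand binding via conformational change of the enzyme rather than luciferase catalysis; % of control where 0% means no effect; nearly all actives have a fitted effect of over 55% in size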
# FLuc inh-2: firefly luciferase enzyme inhibition; shares compounds with FLuc inh-1; purified FLuc-C-HiBiT enzyme, luciferin luminescence; Potency, µM (titrated, usually from 32.7 µM), inactives show at the highest dose activity change, negative = inhibition, hits mostly inhibitors; 1,300 tested, 42% active; note: % is set by controls: 0 for no effect and ±100 for the full control effect; nearly all actives have a fitted effect of over 70% in size
# Numbers without * were called inactive; i = inactive; ? = inconclusive; · = no result given; [ ] = dose if it differs, or a comment. Compounds with a hit are over-represented: about 7.2% of the library has one in this group of screens. Unless noted, calls come from the whole dose curve; as a rule, active = well fitted curve in the direction sought with a large enough effect; inconclusive = small, poorly fitted or top-dose-only effect, or another doubt; inactive = no such curve, though single readings can be large; an effect the other way counts as inactive or inconclusive. Potency is the fitted concentration of half-maximal effect.
SMILES,NPR1 antag,HEK cytotox,NIH3T3 tox,SNCA expr inh,HEK293 viab,FLuc inh-1,FLuc SDR no ATP,FLuc SDR ATP,FLuc inh-2
O=C(C1CCOCC1)N1CCC(c2noc(COc3ccc(F)cc3)n2)C1 (configuration not stated),?,-27%,-19%,-24%,3%,i,·,·,·
O=c1c2c3c(nn2ccn1Cc1cc(F)cc(F)c1)CCCC3,-3%,?,?,11%,-6%,i,·,·,·
Clc1ccccc1Cc1cn2cc(-c3ccccc3)nc2s1,·,·,·,?,-2%,·,?,?,0.44µM*
Cn1ccc(NC(=O)c2ccc3c(c2)NC(C)(CNCc2ccccc2)CO3)n1 (configuration not stated),-7%[70.6 µM],?,-16%[138 µM],?,?,i,·,·,·
Oc1ccccc1CN1CCNc2cc(Nc3ccccc3)ncc2C1,-25%[70.6 µM],28µM*,32µM*,16%[87.6 µM],?,5.6µM*,17%,12%,?
Cc1cccc(NC(=O)C2CCN(C(=O)c3ncn4c3COC(c3ccccc3)C4)CC2)c1 (configuration not stated),-28%,5%,1%,84%,1%,3.2µM*,15%,2µM*,2.5µM*
CCOC(=O)CNC(=O)NCC1CCC(=O)N(Cc2ccccc2)CC1 (configuration not stated),·,i,-5%,-19%,7%,·,·,·,·
C=C1C(OC(C)=O)[C@@]23CCC4[C@](C)(C(=O)O)CCC[C@@]4(C)[C@]2(O)CC[C@H]1C3 (some centres not stated),·,·,·,·,0%,·,·,·,·
c1ccc(COc2ccccc2-c2nc3ccccc3s2)cc1,·,·,·,·,·,·,16%,13%,?
COc1ccccc1NC(=O)CN1C(=O)CC(c2ccc(C)c(C)c2)=Nc2ccccc21,·,·,·,110%,-11%,·,19%,15%,?
CC(=O)Nc1cccc(-c2ccc3c(n2)CN(Cc2ccccc2F)C(=O)CO3)c1,-12%[70.6 µM],?,?,-15%[87.6 µM],?,i,·,·,·
O=C(Nc1ccccc1-c1nc2ccccc2s1)c1cc(Cl)cc(Cl)c1,·,·,·,-2%,-4%,·,10%,9%,2%
COCC1CN(C(=O)Cn2nc(C(F)(F)F)cc2C)CC12CCNCC2 (configuration not stated),6%,2%,i,-3%,-3%,i,·,·,·
O=C(O)CCCC(=O)N[C@H]1CO[C@H]2[C@@H]1OC[C@@H]2Nc1nccc(-c2ccc(-c3ccccc3)cc2)n1,-30%,-30%,-2%,19%,9%,i,·,·,·
Cc1ccc2nc(-c3ccc(NC(=O)c4ccc(S(C)(=O)=O)cc4)cc3)sc2c1,·,·,·,84%,3%,·,13%,8%,-1%
Cc1ccc(-c2cc(C(=O)O)n(C)c2)cc1,-14%,0%,-29%,92%,13%,16µM*,11%,?,?
CC(=O)NC1(C)CCN(Cc2cccc(-c3ccc4ccccc4c3)c2)C1 (configuration not stated),?,35µM*,28µM*,53%[87.6 µM],-8%[87.6 µM],1.8µM*,12%[49.3 µM],?,11µM*
Fc1ccc(Cc2cn3cc(-c4ccc(Cl)cc4)nc3s2)cc1,·,·,·,82%,5%,·,16%,14%,?
O=C1CC2(CCN(CC3CC3)CC2)Oc2ccccc21,35µM*,?,?,?,1%[87.6 µM],7.9µM*,17%[49.3 µM],?,?
COc1cccc(CN2Cc3nc(-c4ccsc4)ccc3OCC2=O)c1,-11%[70.6 µM],?,?,-21%[87.6 µM],-14%[87.6 µM],i,·,·,·
Cc1ccc2nc(C(=O)N3CCCC3c3cc(C(C)C)on3)cn2c1 (configuration not stated),0%,-9%,-13%,125%,-18%,10µM*,27%,15%,?
Fc1ccc(Cc2cn3cc(-c4ccccc4)nc3s2)cc1,·,·,·,?,2%,·,?,?,0.44µM*
COc1ccc(-c2nc3c4cnn(-c5ccccc5F)c4ncn3n2)cc1,·,·,·,60%,-3%,·,15%,12%,?
NC(=O)C1CCN(c2ncnc3c2cnn3-c2ccccc2)CC1,·,·,·,55%,-1%,·,15%,12%,-9%
O=C(Nc1ccc(F)c(Cl)c1)C1CCN(C(=O)c2ncn3c2COC(c2ccccc2)C3)CC1 (configuration not stated),?,7%,i,53%,1%,1.8µM*,13%,0.7µM*,0.99µM*
SMILES,NPR1 antag,HEK cytotox,NIH3T3 tox,SNCA expr inh,HEK293 viab,FLuc inh-1,FLuc SDR no ATP,FLuc SDR ATP,FLuc inh-2
Cc1cc(C(=O)NCC2Cn3cccc3CN2C)nn1C (configuration not stated),-2%,-7%,0%,5%,0%,i,·,·,·
O=C(Cc1cccc(Cl)c1)N1CCn2c(nnc2-c2ccccc2)C1,-24%,-21%,?,127%,5%,2.8µM*,14%,19%,?
CC(Oc1ccccc1F)C(=O)Nc1ccc(-c2nc3ccccc3s2)cc1 (configuration not stated),·,·,·,60%,7%,·,16%,11%,?
O=C(c1n[nH]c2ccccc12)N1CCC(Cc2nc(-c3ccncc3)n[nH]2)CC1,2%,5%,?,-2%,10%,i,·,·,·
O=C(C1CC1)N1CCCC(Cc2noc(-c3ccccn3)n2)C1 (configuration not stated),23%,-26%,-20%,57%,-2%,?,·,·,·
CCOc1cccc2cc(-c3nc4ccc(C(=O)O)cc4[nH]3)c(=O)oc12,·,·,·,127%,8%,·,?,0.16µM*,0.16µM*
Cc1ccc(NC(=O)Nc2ccc(C)n(CC(=O)NC(C)(C)C)c2=O)cc1,0%,?,-18%,75%,11%,4µM*,?,?,3.9µM*
Cc1ccncc1C(=O)N1CCC2(CC1)CC(N1CCN(c3ccccn3)CC1)CCO2 (configuration not stated),0%,-20%,-15%,16%,6%,i,·,·,·
O=C(O)c1ccc(CN2CC[C@@H](c3ccc4c(c3)OCO4)[C@H](O)C2)cc1,6%,1%,-16%,30%,-11%,i,·,·,·
CCc1ccc(C(=O)Nc2ccc3c(N4CCOCC4)ncnc3c2)cc1,2%,?,8.9µM*,2%,-24%,10µM*,?,?,7.9µM*

# Source: PubChem
